# High-throughput results from PubChem BioAssay.
# Compounds with a hit are over-represented: about 2.1% of the library has one in this group of screens.
# HNF4A DNA FP – change in binding of human HNF4 alpha to DNA. P41235. HNF4a-FITC DNA binding, fluorescence polarization, 1 h. activity change, % at 10 µM. hit rate 0.3% among 360,000. AID 1224865; in the data active = activity change above about 30%, passing the limit was not always enough
# Rpn11 inh – blocks the human proteasome subunit Rpn11. O00487. human 26S proteasome, Ub4-pepOG fluorescence polarization; 20S core pre-blocked with epoxomicin. inhibition, % at 20 µM. hit rate 0.59% among 360,000;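 active = inhibition at 20 µM, scaled to each plate's controls, above about 33%, limit read from the data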
# Target sequence (O00487 whole entry, looked up): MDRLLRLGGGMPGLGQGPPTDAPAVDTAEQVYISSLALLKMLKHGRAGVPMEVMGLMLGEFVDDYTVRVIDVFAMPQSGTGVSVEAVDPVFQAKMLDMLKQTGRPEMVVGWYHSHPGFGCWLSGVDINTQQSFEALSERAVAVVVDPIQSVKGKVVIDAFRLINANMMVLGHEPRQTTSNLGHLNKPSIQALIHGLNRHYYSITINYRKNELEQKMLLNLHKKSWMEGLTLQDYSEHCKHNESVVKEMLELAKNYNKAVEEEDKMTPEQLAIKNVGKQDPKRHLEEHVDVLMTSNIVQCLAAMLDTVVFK
# TPT1 inhibitor – blocks Candida albicans tRNA 2'-phosphotransferase; recombinant caTPT1, FP RNA substrate dephosphorylation; inhibition, % at 5 µM; hit rate 0.81% among 300,000; AID 1962;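 active = inhibition above the mean of all tested compounds plus 3 SD, set per screening campaign, cut at about 24% in these data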;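 note: plate controls were DMSO alone for no effect and ferristatin control at 100 nM for full effect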
# Myeloid diff MLP – myeloid differentiation induction. calls only at 10 µM. hit rate 1% among 360,000. ER-HoxA9 myeloid progenitors, lysozyme-GFP differentiation, flow cytometry. AID 624256;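 active = normalized GFP-positive differentiation at or above the plate's own cutoff, the solvent-only control mean plus 3 SD; inconclusive = no clear call, values can overlap the other calls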;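 note: cells exposed to compound for four days before flow analysis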
# An asterisk follows results filed as active; i = inactive; ? = inconclusive; · = no result shown; + = active, no number.
SMILES,HNF4A DNA FP,Rpn11 inh,TPT1 inhibitor,Myeloid diff MLP
O=C/C(=C\Nc1ccccn1)c1nc2cc(Cl)ccc2o1,8,10,22,+
COc1ccc(Oc2cc(F)nc(N)n2)cc1,1,0,-4,i
O=C(c1ccc2ncsc2c1)N1CCN(c2cccc(C(F)(F)F)c2)CC1,3,0,·,+
N#Cc1c(NC(=O)c2ccccc2Cl)n(Cc2ccccc2)c2nc3ccccc3nc12,73*,55*,17,+
Cc1ccc(-c2nc3ncccn3c2Nc2ccc3c(c2)OCCO3)o1,38*,2,-2,i
Cc1nc2ccccc2n1C(=O)N(C)C,4,-2,1,i
O=C1OC(c2cccs2)=N/C1=C\c1ccc(-c2ccccc2Cl)o1,17,87*,·,i
COC(=O)Cn1c(C)c(/C=C/c2cc[n+](C)cc2)c2ccccc21,128,·,·,+
O=C(O)C1=CC(=C(c2ccc(O)c(C(=O)O)c2)c2ccc(O)c(C(=O)O)c2)C=CC1=O,·,·,101*,·
COc1ccc(N2CCN(CC(=O)Nc3ccccc3C(=O)NC(C)c3ccccc3)CC2)cc1 (configuration not stated),1,-5,·,+
C=CCn1c(=O)c(C(=O)Nc2ccccc2S(N)(=O)=O)c(O)c2ccccc21,3,1,0,i
CCCCNC(=O)C1(C)CCN1C(=O)c1cccc(OC(F)(F)F)c1 (configuration not stated),0,-2,·,i
Cc1nc(-n2nnc3cc(C)c(C)cc32)c2c3c(sc2n1)CCCC3,-1,0,-1,+
COc1ccc2[nH]c(=O)c(C(c3nnnn3C(C)(C)C)N(Cc3ccco3)CC3CCCO3)cc2c1 (configuration not stated),0,-4,-4,i
Cc1ccc(NC(=O)Cn2nc(C)c(S(=O)(=O)N(C)C)c2C)cc1C,-6,-6,2,i
CCn1cc(C(=O)OCC(=O)c2cc(C)n(-c3ccc(OC(F)F)cc3)c2C)c(=O)c2ccc(C)nc21,-3,17,-2,i
Cc1cc(Cl)ccc1OCC(=O)NNC(=O)c1cccnc1,-4,-1,-2,·
COc1cc(C(=O)NCCCc2nc3ccccc3n2Cc2cc(C)ccc2C)cc(OC)c1OC,37*,4,-7,i
O=C(c1cc(F)ccc1F)N1CCC(N2CCC(C(=O)N3CCCC3)CC2)CC1,4,-4,4,+
COc1ccc2c(c1)c(C(=O)N/N=C/c1cccc(O)c1)c(C)n2C,2,-2,-4,i
O=C(c1nn2c(C(F)(F)F)cc(-c3cccs3)nc2c1Cl)N1CCCc2ccccc21,2,-4,0,+
O=[N+]([O-])c1cccc(-c2nc(-c3ccccc3)no2)c1,11,2,-5,i
CCCCCCC1NC(C(=O)O)CS1 (configuration not stated),-7,4,3,i
CCCCN=C1NN=C(c2cccc([N+](=O)[O-])c2)CS1,-2,2,-3,i
O=C1C=CC2(C=C1)O[C@H](Cc1ccccc1)[C@@H](Cc1ccccc1)O2,7,9,·,+
SMILES,HNF4A DNA FP,Rpn11 inh,TPT1 inhibitor,Myeloid diff MLP
CCc1nnc(NC(=O)CCc2ccccc2OC)s1,-1,-1,-6,+
Cn1c(C(=O)NN)cc2cc(OCc3ccccc3)ccc21,4,-3,2,+
Nc1ccc(-n2cnc3cc([N+](=O)[O-])ccc32)cc1,2,-2,-5,+
Cc1ccc(NC(=O)CN2C(=O)NC3(CCCC3)C2=O)cc1S(=O)(=O)N1CCCCC1,-1,-7,·,i
CCN(Cc1ccccc1)C(=S)Nc1cc(C(=O)OC)ccc1C(=O)OC,33*,0,3,i
CC(=O)Oc1ccc(N(C(C)=O)S(=O)(=O)c2ccc(C)cc2)c2ccccc12,2,1,0,+
COc1ccc2[nH]cc(CCNC(=O)Cc3c(F)cccc3Cl)c2c1,2,-2,2,i
Cc1nnsc1C(=O)N/N=C/c1ccc2ccccc2c1O,67*,·,110*,?
CNc1ccc(C(=O)N2CCN(S(=O)(=O)c3ccc4c(c3)OCCCO4)CC2)cc1[N+](=O)[O-],0,3,-1,+
O=C(CSc1nc2ccccc2s1)N1c2ccccc2Sc2ccc(Cl)cc21,-3,-2,-1,i
O=C1N(Cc2ccccc2)c2ccc(Br)cc2[C@]12C[C@H](O)CO2,-3,·,·,i
Cc1ccccc1N/N=C/c1sc(=O)n(Cc2cccc(C(=O)O)c2)c1Cl,-2,6,3,i
CC1(C(=O)NS(=O)(=O)c2cccc(Cl)c2)CCN1C(=O)C1(c2ccc(Cl)cc2)CC1 (configuration not stated),1,-8,·,i
Cc1cc(C(=O)Cn2nnc3ccccc3c2=O)c(C)n1-c1ccccc1F,1,1,-8,+
Cn1nc(-c2ccccn2)nc2c(=O)n(C)c(=O)nc1-2,153*,23,-5,?
COc1ccc(N(CC(=O)NCc2ccco2)C(=O)CCC(=O)Nc2ccccn2)cc1,1,2,·,i
Cc1ccc2c(c1)C(=O)N1[C@H]3c4cc(C)ccc4OC[C@@H]3[C@H](c3ccccc3)[C@]1(C)C(=O)N2,1,-12,·,+
COc1ccccc1/C=C1\SC(=S)N(CCC(=O)Nc2ccc(C(=O)O)c(O)c2)C1=O,-6,10,0,i
Cc1ccc(C2=N/C(=C\c3c(C)nn(-c4ccccc4)c3N3CCCC3)C(=O)O2)cc1,-1,16,2,i
CCOc1ccc(C(=O)CCC(=O)N2CCN(c3ccc(O)cc3)CC2)cc1,0,0,·,+
CCOc1ccc(C(=O)N2CCCC2C(=O)O)cc1 (configuration not stated),0,-9,1,+
C=CCn1c(N2CCN(c3ccc(OC)cc3)CC2)nc2c1c(=O)n(C)c(=O)n2C,-5,3,-3,i
Nc1nc(=S)c2[nH]cnc2[nH]1,2,1,0,?
Cc1cc2oc(=O)cc(CSc3nnc(C)n3N)c2cc1C(C)C,1,-2,3,+
COc1ccc(F)cc1S(=O)(=O)Nc1cc2c3c(c1)CCC(=O)N3CCC2,1,1,-1,i
SMILES,HNF4A DNA FP,Rpn11 inh,TPT1 inhibitor,Myeloid diff MLP
C=CCSc1ncnc2c1oc1nc3c(cc12)COC(C)(C)C3,2,-1,0,i
O=C(Nc1ccc(Cl)c([N+](=O)[O-])c1)c1ccc(NCCCN2CCOCC2)c([N+](=O)[O-])c1,30,54*,16,?
COc1ccccc1N/N=C(\C#N)C(=N)N1CCOCC1,-2,1,-3,i
Cc1ccc(Cl)cc1N1CCN(S(=O)(=O)c2c(C(=O)N3CCOCC3)c(C)n(C)c2C)CC1,3,-6,2,+
CN(C)CCOC(=O)CCCCCCCCC(=O)OCCN(C)C,7,-4,1,i
O=C(/C=C/c1ccc(Cl)cc1)Nc1nccs1,-2,2,·,+
